Results filed as inconclusive are left out. Active and inactive are the calls of the source. Calls follow the shape of the full dose curve.
% is scaled to controls: 0 for no effect and ±100 for the full control effect.

Chain of Beta-2 adrenergic receptor (Homo sapiens) (P07550 whole entry, looked up): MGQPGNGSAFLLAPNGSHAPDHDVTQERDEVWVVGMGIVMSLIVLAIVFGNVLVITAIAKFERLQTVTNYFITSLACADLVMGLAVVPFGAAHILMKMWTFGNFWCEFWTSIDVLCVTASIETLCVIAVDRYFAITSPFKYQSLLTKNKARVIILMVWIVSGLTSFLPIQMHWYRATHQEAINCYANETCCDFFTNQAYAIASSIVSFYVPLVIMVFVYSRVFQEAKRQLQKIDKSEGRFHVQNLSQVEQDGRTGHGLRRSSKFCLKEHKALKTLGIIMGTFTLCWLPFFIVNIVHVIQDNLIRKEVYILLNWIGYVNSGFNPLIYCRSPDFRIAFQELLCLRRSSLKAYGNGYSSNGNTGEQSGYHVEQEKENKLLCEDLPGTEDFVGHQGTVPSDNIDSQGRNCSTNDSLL

In this experiment the target is Beta-2 adrenergic receptor (Homo sapiens) (UniProt P07550). The experiment is described as follows: Adrenergic beta2 receptor (ADRB2) small molecule agonists, cell-based qHTS assay (AID 1963593). The conditions noted are these: CHO-ADRB2 cells, cAMP HTRF, 30 min; series mostly up to 92.4 µM; activation: at the top concentration. An excerpt:
National Center for Advancing Translational Sciences [NCATS]
Division of Preclinical Innovation [DPI]
U.S. Environmental Protection Agency [EPA]
National Institutes of Environmental Health Sciences [NIEHS]
National Toxicology Program [NTP]
U.S. Food and Drug Administration [FDA]
Beta adrenergic receptors (Beta-ARs) belong to the G-protein coupled receptor (GPCR) superfamily, includes three subtypes - beta1, beta2, and beta3. Beta1-AR is the predominant receptor subtype expressed in the heart, and beta2-AR is expressed in the kidney, lung, blood vessel and in the heart, and beta3 is found in the adipocytes. Beta1 and 2 ARs couple to Gs protein and elevate cyclic adenosine mono phosphate (cAMP), which activates protein kinase A and leads to the downstream signaling responsible for the physiological actions. Beta-AR agonists or antagonists are the most prescribed therapeutic agents for heart failure and asthma, and these were one of the first target receptors for the rational drug design. Tox21 10K compound library was screened using the cAMP-Gs dynamic assay (Cisbio Bioassays, Shelton, CT) to identify agonists/antagonists of the Gs-coupled human adrenergic, beta2 receptor (ADRB2) in the CHO-ADRB2 cell line (Codex BioSolutions, Inc. Gaithersburg, MD), which stably over-expresses ADRB2. The principle of cAMP-Gs dynamic assay is based on HTRF technology, which facilitates the fluorescence resonance energy transfer (FRET) between donor Europium cryptate and acceptor d2-labeled cAMP. The cAMP generated within cells competes with the red acceptor, d2-labled cAMP, for binding to the monoclonal anti-cAMP-cryptate (Europium donor). An increase in intracellular cAMP leads to the disruption of FRET signal, and the signal is inversely proportional to the cAMP concentration. Isoproterenol HCl (Sigma-Aldrich, St. Louis, MO) was used as a positive control in the screening.
Tox21 Assay Protocol Summary:
CHO-ADRB2 cells were dispensed at 1,000/well in 4uL assay medium into white/solid 1536-well plates (Greiner Bio-One North America Inc., Monroe, NC) using a Multidrop Combi dispenser (ThermoFisher Scientific, Waltham, MA). The assay plates were incubated at 37C and 5% CO2 for an overnight (18-20hr). Then positive control and test compounds dissolved in DMSO were transferred to the assay plates at 23nL using a Pintool station (Wako, San Diego, CA). Following the compound and positive control transfer, 1uL stimulation mix containing 100uM IBMX and 25uM Ro-20-1724 was added to each well of the assay plates using BioRAPTR Flying Reagent Dispenser (FRD, Beckman Coulter, Brea, CA). The assay plates were incubated at room temperature for 0.5hr. Then 2.5ul each d2-labled cAMP and anti-cAMP-cryptate solutions were added separately to each well of the assay plates using an FRD and the assay plates were incubated at room temperature for 1hr.
Turning to `CCOC(=O)c1cncn1C(C)c1ccccc1` (stereo not given), the “activation” value was -16.9% [at 42.5 µM] (inactive).

Take `COC(=O)NS(=O)(=O)c1ccc(N)cc1`: the “activation” value was 2.58% (inactive).

For `CCCCCCn1cc[n+](C)c1`, the Potency entry was “inactive”.

With `NC(=O)OCCCc1ccccc1`, the “activation” value is -40.4% [at 42.5 µM] (inactive).

For the molecule `CCOP(=O)(CN(CCO)CCO)OCC`, the “activation” value is -20.8% (inactive).

`COC(=O)NC(=S)Nc1ccccc1NC(=S)NC(=O)OC`: the “activation” value was 5.63% (inactive).

As to `O=[N+]([O-])c1cc(Cl)ccc1Cl`, the “activation” value is -27.6% (inactive).

As for `COc1ccccc1OC`, the “activation” value was -1.2% (inactive).

For `Clc1ccc(C2(Cn3cncn3)OCCO2)c(Cl)c1`, the “activation” value was -0.596% (inactive).

On to `[CH3][Sn]([CH3])([Cl])[Cl]`, for which the “activation” value is -43.1% (inactive).

Regarding `Brc1c(Br)c(Br)c(Oc2c(Br)c(Br)c(Br)c(Br)c2Br)c(Br)c1Br`, the activation was -14.9% [at 19 µM] (inactive).

Turning to `Nc1ccccc1C(=O)OCC(O)CO` (stereo not given), the “activation” value was 7.73% [at 42.5 µM] (inactive).

For the molecule `N#CCBr`, the “activation” value is 1.86% (inactive).

In the case of `CN(C)P(=O)(N(C)C)N(C)C`, the “activation” value is -2.2% (inactive).

Regarding `O=NN1CCOCC1`, the Potency entry is “inactive”.

`CCOP(=O)(OCC)SCCSCC`: the “activation” value is 17.8% (inactive).

On to `BrCCBr`, for which the Potency entry was “inactive”.

With `O=[N+]([O-])c1ccccc1`, the Potency entry is “inactive”.

Regarding `O=C(O)CCl`, the “activation” value is -23.5% (inactive).

In the case of `CCOP(=O)(OCC)OP(=O)(OCC)OCC`, the “activation” value was 18.6% (inactive).

As for `CN(C)c1ccccc1`, the “activation” value is -14.4% (inactive).

Regarding `C=CC(C)=O`, the “activation” value was 1.41% (inactive).

For the molecule `CCBr`, the “activation” value is 0.514% (inactive).

For `CCCCCCCCCCCC(=O)O`, the Potency result is “inactive”.

Take `O=[N+]([O-])c1ccccc1O`: the Potency result is “inactive”.

Turning to `Cc1ccc(N=CN(C)C=Nc2ccc(C)cc2C)c(C)c1`, the “activation” value was 30.9% (inactive).

Regarding `Cc1cc(Cl)ccc1N=CN(C)C`, the “activation” value is -25.4% (inactive).

In the case of `ClC(Cl)(Cl)Br`, the “activation” value is 2.86% (inactive).

Take `CC12CC1(C)C(=O)N(c1cc(Cl)cc(Cl)c1)C2=O` (stereo not given): the “activation” value was -25.2% (inactive).

Take `C=C1CC[C@@]2(O)[C@H]3Cc4ccc(O)c5c4[C@@]2(CCN3CC2CC2)[C@H]1O5`: the “activation” value was 8.55% [at 42.5 µM] (inactive).

On to `C=C(C)C(=O)OCC(CC)CCCC` (stereo not given), for which the “activation” value is 4.31% (inactive).

As for `Clc1cccc(Cl)c1`, the “activation” value was -13.5% (inactive).

As for `CCNc1nc(Cl)nc(NCC)n1`, the Potency entry is “inactive”.

Regarding `CC(C)C1(C)N=C(c2ncccc2C(=O)O)NC1=O` (stereo not given), the “activation” value is -2.68% (inactive).

`CCC(C)(C)c1ccc(O)cc1`: the Potency result was “inactive”.

On to `CCCCCCCCCCCCOS(=O)(=O)O`, for which the Potency result is “inactive”.

For `CC(C)(C)C(O)(CCc1ccc(Cl)cc1)Cn1cncn1` (stereo not given), the “activation” value was -84.4% (inactive).

Consider `O=[N+]([O-])c1ccc(Cl)cc1`, for which the Potency result was “inactive”.

As for `COP(=O)(OC)C(O)C(Cl)(Cl)Cl` (stereo not given), the “activation” value was 0.892% (inactive).

As to `Sc1ccccc1Cl`, the “activation” value is 8.91% [at 42.5 µM] (inactive).
